# Test results from PubChem BioAssay (NCATS).
# Results filed as inconclusive are left out. Calls of active or inactive are those of the source. Calls come from the whole dose curve; as a rule, active = well fitted inhibition curve with a large enough effect; inconclusive = small, poorly fitted or top-dose-only effect; inactive = no such curve, though single readings can be large or run the other way.
# Assay: qHTS for Inhibitors of the Aldehyde Dehydrogenase Family (ALDH1A2, ALDH1A3, ALDH2, ALDH3A1) (AID 2061307); note: nearly all actives have a fitted effect of over 50% in size; for Potency: test system not described further here
# Details: ALDH inhibition qHTS; series mostly up to 50.3 µM; activity change, negative = inhibition: at the top concentration
# % is set by controls: 0 for no effect and ±100 for the full control effect; potency is the fitted concentration of half-maximal effect.
Compound,"activity change, negative = inhibition",Potency
CCc1ccc(CSc2nccn2-c2ccccc2)cc1,-11.5% (inactive),
CCOC(=O)N1CCN(Cc2nc3cc(NC(=O)CC(C)C)ccc3n2C(C)C)CC1,-6.69% (inactive),
CN(C)CCCN1c2ccc([N+](=O)[O-])cc2CCc2cc([N+](=O)[O-])ccc21,-85.5% (inactive),
O=C(NC1CCCc2c1cnn2-c1ccc(OCCOCCOCCNCCc2cn(-c3cc4ccc(O)cc4oc3=O)nn2)cc1)c1ccccn1 (stereo not drawn),-28.5% (inactive),
Fc1ccc(Cn2cnc3ccccc32)cc1F,,12.7 µM (active)
O=C(Nc1ccccc1OC(F)(F)F)c1csc(-c2ccc(F)cc2)n1,-41.5% [at 34.4 µM] (inactive),
O=C1CC(c2c(F)cccc2F)c2sc(N3CCOCC3)nc2N1 (stereo not drawn),,11.3 µM (active)
O=C(Nc1ccc(CCO)cc1)c1ncoc1-c1ccccc1Cl,-14.7% [at 34.4 µM] (inactive),
CCOC(=O)Cc1ccc(NC(=O)n2ncc3cc(Cl)ccc32)cc1,-0.401% (inactive),
COc1cc(O)c(C(CC(=O)N2CC(C)CC(C)C2)c2ccc(C(N)=O)cc2)c(OC)c1 (stereo not drawn),,0.282 µM (active)
COc1cccc(CNc2ccc(S(=O)(=O)Nc3nc4ccccc4[nH]3)cc2)c1O,-9.18% (inactive),
COc1ccc(F)cc1NC(=O)Cc1csc(-c2ccccc2Cl)n1,-58.1% [at 34.4 µM] (inactive),
COc1ccc(C(=O)N=Nc2c(O)n(Cc3c(Cl)cccc3Cl)c3ccccc23)cc1,53.1% (inactive),
Cc1cn(-c2cc(NC(=O)c3ccc(C)c(N)c3)cc(C(F)(F)F)c2)cn1,19.3% (inactive),
O=C(O)c1ccnc(-n2cc(Br)cn2)c1,-2.09% (inactive),
FC(F)(F)c1ccnn1-c1nc(-c2ccccc2Cl)cs1,-8.85% [at 34.4 µM] (inactive),
COc1cccc(NC(=O)c2cc3ccccc3[nH]c2=O)c1,-0.551% [at 34.4 µM] (inactive),
O=C(Nc1nc(-c2ccccn2)cs1)C1CCCCC1,,3.98 µM (active)
O=C(Nc1cc(C(F)(F)F)ccc1Cl)c1nc2ccccc2nc1N1CCCCC1,-39.3% [at 34.4 µM] (inactive),
COc1ccc(CN2CCN(C(=O)c3cc4c(s3)CCC4)CC2)cc1,-6.09% (inactive),
O=C(O)c1ccc(-n2[nH]c(-c3ccccc3)cc2=O)cc1,,8.91 µM (active)
CSc1sc(C(=O)NN)c2c1C(O)CCC2 (stereo not drawn),,22.5 µM (active)
CC(NC(=O)c1c(O)nc2ccccn2c1=O)c1ccccc1 (stereo not drawn),0% [at 34.4 µM] (inactive),
